Screens from PubChem.
BAZ2B block: qHTS Assay for Inhibitors of BAZ2B; Bromodomain adjacent to zinc finger domain protein 2B (Homo sapiens), Q9UIF8; AlphaScreen BAZ2B-H3K14Ac peptide displacement; Potency, µM (highest dose often 114 µM), usual class: inhibitors; 360,000 compounds, 4.4% hits; also: nearly all actives have a fitted effect of over 60% in size
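In this displacement format the biotinylated H3(5-23) peptide acetylated at Lys14 serves as ligand at 50 nM, with BAZ2B at 50 nM in PBS pH 7.4 containing 0.01% Tween-20. Donor and acceptor beads are 10 ug/mL final.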
JMJD2A Tudor inh: qHTS Assay for Inhibitors of JMJD2A-Tudor Domain. 390,000 compounds, 4.4% hits. AlphaScreen JMJD2A-Tudor / H3K4me3 peptide binding. AID 504339, 2011. Potency, µM (series often up to 114 µM), most hits filed as inhibitors; also: nearly all actives have a fitted effect of over 50% in size
HP1b binding inh: HTS for Inhibitors of HP1-beta Chromodomain Interactions with Methylated Histone Tails; Chromobox protein homolog 1 (Homo sapiens), P83916; AlphaScreen HP1-beta / biotin-H3K9me3 peptide binding; Potency, µM (titrated, usually from 114 µM), actives largely listed as inhibitors; 390,000 compounds, 0.56% hits; AID 540317, 2011; also: nearly all actives have a fitted effect of over 70% in size
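AlphaScreen: HP1-beta (50 nM) preformed 30 min with biotin-H3(1-18)K9me3 peptide (50 nM) in PBS pH 7.4, 0.01% Tween-20. Compound added for 30 min at RT, then streptavidin donor/nickel chelate acceptor beads (10 ug/mL) for 30 min.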
PLK1 PBD block: qHTS for Inhibitors of PLK1-PDB (polo-like kinase 1 - polo-box domain): Primary Screen | Plk1 PBD binding of FITC phosphopeptide, fluorescence polarization | Potency, µM, most hits filed as inhibitors | 360,000 compounds, 2.8% hits; also: series mostly up to about 57 µM; nearly all actives have a fitted effect of over 65% in size
Sfp PPTase inh: qHTS Assay for Inhibitors of Bacillus subtilis Sfp phosphopantetheinyl transferase (PPTase); Biochemical Sfp PPTase activity, qHTS; 310,000 compounds, 3.5% hits; Potency, µM, usual class: inhibitors; 4'-phosphopantetheinyl transferase ffp (Bacillus subtilis), Q9F4F7;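 also: the enzyme is Sfp with the accession as filed and its product quenches rhodamine fluorescence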
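Sfp 15 nM + cpd, 15 min RT; start w/ rhodamine-CoA 5 uM, BHQ-2-YbbR 12.5 uM (final); 50 mM Hepes pH 7.6, 10 mM MgCl2, 0.01% NP-40, 0.01% BSA; read 525/598 nm at 0 and 30 min.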
G9a inh: qHTS Assay for Inhibitors of Histone Lysine Methyltransferase G9a; AID 504332, 2011; G9a H3K9 monomethylation, AlphaScreen, 2 h; Histone-lysine N-methyltransferase EHMT2 (Homo sapiens), Q96KQ7; Potency, µM (titrated, usually from 102 µM), usual class: inhibitors; 350,000 compounds, 8.8% hits; also: nearly all actives have a fitted effect of over 75% in size
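AlphaScreen read-out: biotin-H3K9 peptide (500 nM) methylation by 20 nM enzyme with 20 uM SAM, 2 h at room temperature after 15 min compound preincubation; anti-monomethyl H3K9 antibody plus donor/acceptor beads, 10 min dark.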
Hits are given with their value; – = inactive; ? = inconclusive; · = no result given; [ ] = another dose, or the depositor's remark. In the library only some 12% were active in any assay of this set; here they are far more common. Calls follow the shape of the dose curve; as a rule, active = well fitted curve in the direction sought with a large enough effect; inconclusive = small, poorly fitted or top-dose-only effect, or another doubt; inactive = no such curve, though single readings can be large; an effect the other way counts as inactive or inconclusive.

SMILES | BAZ2B block | JMJD2A Tudor inh | HP1b binding inh | PLK1 PBD block | Sfp PPTase inh | G9a inh
Cc1ccc2nc(CSc3nnc(-c4ccncc4)n3C)cc(=O)n2c1 | – | – | – | – | – | 39.8µM
COc1ccc(N2C(=O)CC(Sc3nc4ccccc4s3)C2=O)cc1OC (centres undefined) | – | – | – | – | – | 31.6µM
COc1ccc(CN(C(=O)/C=C/c2ccco2)C2CCS(=O)(=O)C2)cc1 (centres undefined) | 50µM | ? | – | – | 14µM | 50µM
CC(=O)OCC(=O)[C@@]12OC(C)(C)O[C@@H]1C[C@H]1[C@H]3C[C@H](F)C4=CC(=O)C=C[C@@]4(C)[C@]3(F)[C@H](O)C[C@@]12C | · | · | · | · | – | –[21.5 µM]
CC1=C(C#N)c2nc(N)c(C#N)c(C)c2/C1=C\c1ccc(C)cc1 | ? | · | · | · | 35.5µM | –[0.501 µM]
O=S(=O)(c1cccc(F)c1)N1CCN(S(=O)(=O)c2ccc3c(c2)OCCO3)CC1 | · | – | · | · | · | ·
CCOC(=O)c1c(NC(=O)/C=C/C(=O)O)sc(C)c1-c1ccc(C)c(C)c1 | ? | – | – | ? | 25µM | ·
CCN1C(=O)C(=CC=CN(C)c2ccccc2)SC1=S | · | · | · | – | · | ·
CCN1CCN(c2csc3ccc(Br)cc3c2=O)CC1 | – | – | – | · | · | ?
COc1ccc(O)c(C(=O)c2cc(C(=O)NCCc3ccccc3)c(=O)n(CCc3ccccc3)c2)c1 | ? | ? | ? | – | – | 8.9µM
Clc1cc2c(nn1)Nc1ccccc1S2 | – | – | – | – | – | –
O=C(CCCN1C(=O)/C(=C/c2ccccc2Cl)SC1=S)N1CCOCC1 | 79.4µM | 22.4µM | – | – | – | –
CCOc1ccc(S(=O)(=O)c2cn(Cc3ccc(C)cc3)c3ccc(OC)cc3c2=O)cc1 | – | – | – | · | · | –
O=C(OCC(=O)c1ccc(Cl)s1)c1ccccn1 | 56µM | 32µM | – | – | – | –
O=C(COc1ccccc1)NC1C(=O)N2C(C(=O)O)=C(Cl)CSC12 (centres undefined) | 79.4µM | 79.4µM | – | ? | – | 35.5µM
COc1ccc(OC)c(C(=O)NC2CC(C)(C)Cc3c2cnn3-c2ccccc2)c1 (centres undefined) | 71µM | – | – | – | – | –
CO[C@]1(NC(=O)Cc2cccs2)C(=O)N2C(C(=O)O)=C(COC(N)=O)CS[C@H]21 | · | · | · | · | – | –[21.5 µM]
CC(=O)Nc1nnc(SCC(=O)NCC2CCCO2)s1 (centres undefined) | – | – | – | – | – | ?
CCOc1ccc(NC(=O)c2c(NCc3ccc(C)o3)sc3c2CCC(C)C3)cc1 (centres undefined) | – | ? | – | · | · | ?
CCC/C=C(\CCC)C(NS(=O)(=O)c1cccs1)c1ccc(C(=O)OC)cc1 (centres undefined) | · | · | · | · | – | ·
COc1ccccc1N1CCN(C(=O)c2c(C)oc3ncn(C)c(=O)c23)CC1 | – | – | – | · | · | –
O=[N+]([O-])c1ccc(Nc2nc(NC3CCCCC3)nc(N3CCCC3)n2)cc1 | ? | ? | – | – | – | 11µM
COc1cc(N2CCCC2)c(OC)cc1/C=C(/C#N)c1ccc(Br)cc1 | 13µM | 20µM | ? | – | – | 2.8µM
CC(=O)c1c2c3c(cccc3n(C)c1=O)C(=O)c1ccccc1-2 | ? | – | – | ? | – | 18µM
O=C(/C=C/c1ccccc1)CC(=O)c1ccccc1O | ? | 25µM | – | – | ? | 16µM
SMILES | BAZ2B block | JMJD2A Tudor inh | HP1b binding inh | PLK1 PBD block | Sfp PPTase inh | G9a inh
Cc1ccc(F)cc1N=Cc1c(O)c2ccccc2oc1=O | – | – | – | – | – | 79µM
CCc1ccc(/C=C2/SC(=S)N(CCC(=O)Nc3cccc(C(=O)O)c3)C2=O)cc1 | 35.5µM | 50.1µM | – | ? | – | ·
Cc1nn2c(-c3cccc(NC(=O)CSc4nc5ccccc5o4)c3)nnc2c2ccccc12 | – | – | – | 24µM | 56µM | 16µM
COc1ccc(NC2CCCN(C(=O)CCC(=O)c3ccc(F)cc3)C2)cc1 (centres undefined) | 39.8µM | ? | – | – | – | ·
CC(C)=CCC/C(C)=C/C=C/C1=CC2(C)CC1(C)C(/C=C(\C)CCC=C(C)C)CC2=O (centres undefined) | · | · | · | · | – | ·
CCOC(=O)c1ccc(-n2c(C)ccc2C)cc1 | – | – | – | – | – | –
O=C(COC(=O)c1cncc(Br)c1)NCCC1=CCCCC1 | – | – | – | – | – | 50µM
CCOC(=O)C1CCN(C(=O)C2CCN(C(=O)c3ccc([N+](=O)[O-])cc3)CC2)CC1 | – | – | – | – | – | –
CCOc1ccc(NC(=O)c2ccc(NC(=O)c3cn4c5c(c(N6CCN(C)CC6)c(F)cc5c3=O)OCC4C)cc2)cc1 (centres undefined) | – | – | – | – | – | 50.1µM
CCOc1cc2c(cc1OCC)CN(CC(=O)Nc1ccccc1C(=O)NC1CC1)CC2 | – | – | – | – | · | –
Cc1c(Cl)cccc1NC(=O)Cn1c(CCC(=O)O)ccc1-c1ccc(Cl)cc1 | 56µM | 35µM | ? | ? | – | ?
Cc1nc(NCc2ccco2)c2c(C)c(C)sc2n1 | 28µM | 3.2µM | ? | – | – | 8.9µM
CCN1CCCC(Sc2nc3c([nH]2)c(=S)n(C)c(=O)n3C)C1 (centres undefined) | – | – | – | – | ? | ?
COc1ccc(-c2cc(C(=O)NCc3ccc(F)cc3)c3c(-c4ccc(F)cc4)[nH]nc3n2)cc1OC | – | – | – | · | · | –
O=C(O)CCN1C(=O)/C(=C\c2cccc(Oc3ccccc3)c2)SC1=S | 50µM | ? | ? | 17µM | – | 50µM
CCCC(=O)Nc1nc(C)c(-c2csc(Nc3ccccc3C)n2)s1 | ? | ? | – | ? | 20µM | 11µM
CCOc1ccc(NC(=O)c2ccc3[nH]c(C)cc(=O)c3c2)cc1 | – | – | – | · | · | ?
S=C(NCCN1CCOCC1)Nc1ccc(Br)cc1 | – | – | – | – | – | –
COc1ccc(NCc2cccn2-c2nnc(N3CCOCC3)s2)c(OC)c1 | – | – | – | · | · | ?
CC1CCC(=NNS(=O)(=O)c2ccc([N+](=O)[O-])cc2)CC1 (centres undefined) | · | – | – | – | · | ·
COc1ccc(CN(C)CC2CCCN(CCc3ccc(F)cc3)C2)cc1OC (centres undefined) | – | – | – | – | – | –
CC(C)CNC1=CC(=O)CC(c2ccco2)C1 (centres undefined) | ? | – | – | – | ? | –
CCOC(=O)c1nnsc1Nc1ccc(C)c(C)c1 | – | – | – | – | – | 7.08µM
Cc1cccc(N2CCN(C(=O)c3cc4ccc5cccnc5c4[nH]3)CC2)c1C | – | ? | – | · | · | ?
COc1cc(C(=O)NCCc2sc(-c3ccc(C)cc3)nc2C)cc(OC)c1OC | – | – | – | · | · | –
